Experiment [1] deals with T1, cGMP-dependent protein kinase 1 (Homo sapiens) (UniProt Q13976).
T1 sequence (whole entry): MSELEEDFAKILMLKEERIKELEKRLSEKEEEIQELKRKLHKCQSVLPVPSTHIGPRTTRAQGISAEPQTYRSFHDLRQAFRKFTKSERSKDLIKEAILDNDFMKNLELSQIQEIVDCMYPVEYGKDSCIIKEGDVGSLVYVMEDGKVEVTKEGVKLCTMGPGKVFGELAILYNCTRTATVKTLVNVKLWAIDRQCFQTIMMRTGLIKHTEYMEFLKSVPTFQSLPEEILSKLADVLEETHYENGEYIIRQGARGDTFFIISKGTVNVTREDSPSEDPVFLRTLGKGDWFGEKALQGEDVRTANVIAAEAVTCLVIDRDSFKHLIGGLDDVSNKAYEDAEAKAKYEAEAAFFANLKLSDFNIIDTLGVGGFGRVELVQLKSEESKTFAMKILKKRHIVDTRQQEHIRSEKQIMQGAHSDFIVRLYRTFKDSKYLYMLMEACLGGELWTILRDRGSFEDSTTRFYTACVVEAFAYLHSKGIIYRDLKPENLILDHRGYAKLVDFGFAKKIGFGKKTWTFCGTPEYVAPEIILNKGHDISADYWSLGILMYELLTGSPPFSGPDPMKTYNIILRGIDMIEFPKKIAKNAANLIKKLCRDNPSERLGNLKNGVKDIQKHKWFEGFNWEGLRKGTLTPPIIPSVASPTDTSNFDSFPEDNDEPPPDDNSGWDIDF
The note with it: at 1 µM.

The target in experiment [2] is T1, cGMP-dependent protein kinase 1 (Homo sapiens). The conditions noted are these: at 10 µM.
For experiment [3] the target is unchanged. The conditions noted are these: at 1 µM. This is another data set of the same source.
Experiment [4] has the same target. The note with it: at 10 µM. The source holds these as a separate data set.
Experiment [5] has as its target T2, MAP kinase-activated protein kinase 5 (Homo sapiens) (UniProt Q8IW41).
T2 sequence (whole entry): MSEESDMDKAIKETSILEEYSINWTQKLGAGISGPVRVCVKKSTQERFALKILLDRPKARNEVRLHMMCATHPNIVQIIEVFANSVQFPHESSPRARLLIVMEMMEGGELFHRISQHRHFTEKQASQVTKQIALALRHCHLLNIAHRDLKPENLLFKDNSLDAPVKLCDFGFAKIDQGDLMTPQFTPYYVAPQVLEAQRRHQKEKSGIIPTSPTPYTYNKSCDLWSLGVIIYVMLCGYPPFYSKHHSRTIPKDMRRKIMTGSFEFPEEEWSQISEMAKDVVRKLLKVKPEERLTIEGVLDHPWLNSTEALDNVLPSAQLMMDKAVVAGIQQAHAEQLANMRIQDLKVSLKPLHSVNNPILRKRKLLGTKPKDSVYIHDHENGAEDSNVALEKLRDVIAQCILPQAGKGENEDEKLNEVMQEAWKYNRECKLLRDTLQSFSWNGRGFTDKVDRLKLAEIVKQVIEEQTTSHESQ
The conditions noted are these: at 1 µM.

For experiment [6], the target named is T2, MAP kinase-activated protein kinase 5 (Homo sapiens). The conditions noted are these: at 10 µM.
Experiment [7] addresses Serine/threonine-protein kinase N2 (Homo sapiens) (UniProt Q16513). The conditions noted are these: at 1 µM.
Experiment [8] has the same target. The note with it: at 10 µM.
Experiment [9] concerns the target Tyrosine-protein kinase FRK (Homo sapiens) (UniProt P42685). The conditions noted are these: at 1 µM.
The target is the same in experiment [10]. The note with it: at 10 µM.
The target of experiment [11] is T3, Phosphorylase b kinase gamma catalytic chain, liver/testis isoform (Homo sapiens) (UniProt P15735).
T3 sequence (whole entry): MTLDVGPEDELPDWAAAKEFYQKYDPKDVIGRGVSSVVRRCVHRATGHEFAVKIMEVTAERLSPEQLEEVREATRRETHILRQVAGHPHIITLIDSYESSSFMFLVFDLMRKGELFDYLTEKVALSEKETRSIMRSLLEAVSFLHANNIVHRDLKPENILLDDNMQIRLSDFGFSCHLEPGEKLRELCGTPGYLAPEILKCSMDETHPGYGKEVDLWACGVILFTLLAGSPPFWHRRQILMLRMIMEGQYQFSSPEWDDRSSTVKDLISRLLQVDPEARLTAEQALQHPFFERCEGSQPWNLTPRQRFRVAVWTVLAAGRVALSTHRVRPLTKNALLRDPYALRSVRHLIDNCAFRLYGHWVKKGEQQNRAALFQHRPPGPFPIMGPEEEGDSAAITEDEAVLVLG
The conditions noted are these: at 1 µM.

In experiment [12] the target is T3, Phosphorylase b kinase gamma catalytic chain, liver/testis isoform (Homo sapiens). The conditions noted are these: at 10 µM.
Experiment [13] addresses Serine/threonine-protein kinase pim-1 (Homo sapiens) (UniProt P11309). The note with it: at 1 µM.
Experiment [14] shares this target. The conditions noted are these: at 10 µM.
Experiment [15] addresses Serine/threonine-protein kinase pim-2 (Homo sapiens) (UniProt Q9P1W9). The note with it: at 1 µM.
Experiment [16] has the same target. The note with it: at 10 µM.
The target of experiment [17] is Serine/threonine-protein kinase pim-3 (Homo sapiens) (UniProt Q86V86). The note with it: at 1 µM.
For experiment [18] the target is unchanged. The conditions noted are these: at 10 µM.
The target in experiment [19] is Serine/threonine-protein kinase PLK1 (Homo sapiens) (UniProt P53350). The note with it: at 1 µM.
Chain of Serine/threonine-protein kinase PLK1 (Homo sapiens) (P53350 whole entry): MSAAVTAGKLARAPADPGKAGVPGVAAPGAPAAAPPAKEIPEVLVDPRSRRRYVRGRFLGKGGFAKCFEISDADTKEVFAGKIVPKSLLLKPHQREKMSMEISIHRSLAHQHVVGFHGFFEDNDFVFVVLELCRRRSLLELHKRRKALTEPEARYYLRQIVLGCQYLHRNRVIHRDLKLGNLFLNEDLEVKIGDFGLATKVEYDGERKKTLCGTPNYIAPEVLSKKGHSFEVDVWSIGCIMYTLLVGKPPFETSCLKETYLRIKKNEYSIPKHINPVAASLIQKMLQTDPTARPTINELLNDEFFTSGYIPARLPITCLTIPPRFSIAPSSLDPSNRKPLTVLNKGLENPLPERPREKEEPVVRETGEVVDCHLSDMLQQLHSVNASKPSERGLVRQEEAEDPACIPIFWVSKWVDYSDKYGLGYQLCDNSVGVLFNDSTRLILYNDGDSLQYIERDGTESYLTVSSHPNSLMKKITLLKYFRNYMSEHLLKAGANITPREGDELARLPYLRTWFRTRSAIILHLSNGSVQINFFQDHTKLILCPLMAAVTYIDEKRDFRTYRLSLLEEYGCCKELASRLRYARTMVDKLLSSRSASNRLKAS
Experiment [20] has the same target. The note with it: at 10 µM.

The structures appear in SMILES notation.

Chain of Serine/threonine-protein kinase pim-2 (Homo sapiens) (Q9P1W9 whole entry, looked up): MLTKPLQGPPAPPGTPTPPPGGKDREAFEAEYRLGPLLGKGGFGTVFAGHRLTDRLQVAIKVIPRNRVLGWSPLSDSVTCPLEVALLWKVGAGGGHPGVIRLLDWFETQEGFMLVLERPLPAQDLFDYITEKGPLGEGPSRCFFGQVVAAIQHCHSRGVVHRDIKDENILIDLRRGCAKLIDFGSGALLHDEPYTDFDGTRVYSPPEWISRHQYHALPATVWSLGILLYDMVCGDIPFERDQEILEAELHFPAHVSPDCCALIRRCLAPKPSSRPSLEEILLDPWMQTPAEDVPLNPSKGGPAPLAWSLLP
Chain of Serine/threonine-protein kinase N2 (Homo sapiens) (Q16513 whole entry, looked up): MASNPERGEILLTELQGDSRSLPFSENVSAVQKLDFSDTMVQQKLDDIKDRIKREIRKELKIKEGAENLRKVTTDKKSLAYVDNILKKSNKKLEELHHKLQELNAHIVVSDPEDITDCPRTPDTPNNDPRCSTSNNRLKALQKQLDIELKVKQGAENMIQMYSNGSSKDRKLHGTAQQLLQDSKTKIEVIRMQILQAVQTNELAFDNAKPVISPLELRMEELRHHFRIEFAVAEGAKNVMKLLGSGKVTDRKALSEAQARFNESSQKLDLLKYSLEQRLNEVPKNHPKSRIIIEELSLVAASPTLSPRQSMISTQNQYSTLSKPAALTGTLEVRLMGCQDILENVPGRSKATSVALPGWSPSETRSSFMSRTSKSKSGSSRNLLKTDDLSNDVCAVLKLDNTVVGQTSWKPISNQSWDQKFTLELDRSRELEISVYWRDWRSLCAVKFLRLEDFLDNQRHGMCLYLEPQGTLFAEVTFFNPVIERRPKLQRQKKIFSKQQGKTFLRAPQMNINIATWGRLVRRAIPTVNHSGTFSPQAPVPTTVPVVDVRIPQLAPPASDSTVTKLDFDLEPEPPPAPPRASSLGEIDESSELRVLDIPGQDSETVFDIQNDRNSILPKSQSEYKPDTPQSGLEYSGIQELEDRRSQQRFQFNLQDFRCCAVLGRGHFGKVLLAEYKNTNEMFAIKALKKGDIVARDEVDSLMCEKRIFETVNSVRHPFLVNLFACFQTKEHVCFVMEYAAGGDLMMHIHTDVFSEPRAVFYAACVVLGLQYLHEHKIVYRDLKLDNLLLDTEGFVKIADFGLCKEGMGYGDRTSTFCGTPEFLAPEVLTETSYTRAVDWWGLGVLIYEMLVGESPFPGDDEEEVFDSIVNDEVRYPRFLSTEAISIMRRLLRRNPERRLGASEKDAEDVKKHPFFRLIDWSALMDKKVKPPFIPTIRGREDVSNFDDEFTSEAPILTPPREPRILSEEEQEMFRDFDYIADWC
Chain of Tyrosine-protein kinase FRK (Homo sapiens) (P42685 whole entry): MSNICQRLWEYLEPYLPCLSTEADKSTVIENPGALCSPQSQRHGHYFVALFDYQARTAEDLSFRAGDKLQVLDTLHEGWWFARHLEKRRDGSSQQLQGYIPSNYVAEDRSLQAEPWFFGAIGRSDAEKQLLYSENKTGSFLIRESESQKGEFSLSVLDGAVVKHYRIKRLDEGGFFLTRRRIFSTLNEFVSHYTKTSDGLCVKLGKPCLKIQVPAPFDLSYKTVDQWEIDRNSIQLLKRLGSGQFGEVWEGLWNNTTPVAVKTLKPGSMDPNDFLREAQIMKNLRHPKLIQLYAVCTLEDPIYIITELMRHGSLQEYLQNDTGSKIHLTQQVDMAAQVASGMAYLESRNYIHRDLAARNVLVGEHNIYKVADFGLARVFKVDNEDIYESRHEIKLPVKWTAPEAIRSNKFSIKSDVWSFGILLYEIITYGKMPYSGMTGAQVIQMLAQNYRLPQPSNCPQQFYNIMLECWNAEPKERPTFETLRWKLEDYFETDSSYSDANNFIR
Chain of Serine/threonine-protein kinase pim-1 (Homo sapiens) (P11309 whole entry, looked up): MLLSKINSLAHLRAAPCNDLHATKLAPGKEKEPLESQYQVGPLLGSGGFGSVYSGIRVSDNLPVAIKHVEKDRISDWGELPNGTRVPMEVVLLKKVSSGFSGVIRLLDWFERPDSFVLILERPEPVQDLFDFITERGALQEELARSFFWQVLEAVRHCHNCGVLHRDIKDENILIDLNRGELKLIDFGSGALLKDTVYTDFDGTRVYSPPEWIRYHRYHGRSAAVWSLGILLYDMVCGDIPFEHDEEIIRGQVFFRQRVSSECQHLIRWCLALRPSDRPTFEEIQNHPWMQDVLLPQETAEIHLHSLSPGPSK

For the compound `Cc1ccc(S(=O)(=O)/C=C/C#N)cc1`, the residual activity amounted to 85% in experiment [1]; 99% in [2]; 107% in experiment [3]; 92% in experiment [4]; 110% in [5]; 111% in experiment [6]. The residual activity amounted to 90% in experiment [7]; 87% in [8]; 70% in [9]; 82% in [10]; 114% in experiment [11]; 111% in experiment [12]. Also, the residual activity in experiment [13] came to 97%; in experiment [14], 95%; in experiment [15], 111%; in [16], 103%; in experiment [17], 91%; in experiment [18], 102%. The residual activity in experiment [19] is 92%; in [20], 102%.
Consider `Cn1cc(/C=C2\C(=O)Nc3ccc(S(N)(=O)=O)cc32)c2ccccc21`, for which the residual activity in experiment [1] turned out to be 103%; in experiment [2], 101%; in [3], 77%; in experiment [4], 54%; in experiment [5] it was 62%; in [6], 54%. The residual activity was 58% in [7]; 23% in experiment [8]; 74% in experiment [9]; 35% in experiment [10]; 24% in experiment [11]; 9% in [12]. Also, the residual activity turned out to be 76% in experiment [13]; 111% in experiment [14]; 109% in [15]; 97% in experiment [16]; 102% in experiment [17]; 109% in [19]. Besides, the residual activity in [20] turned out to be 93%.
Regarding `Nc1cccc(-c2cc3c(Oc4cccc(O)c4)ncnc3[nH]2)c1`, the residual activity worked out at 91% in [4]; 100% in experiment [5]; 71% in [6]; 98% in experiment [7]; 67% in experiment [8]; 1% in experiment [9]. Besides, the residual activity in [10] was 0%; in experiment [11] it was 120%; in experiment [12], 91%; in experiment [13], 75%; in experiment [14], 34%; in experiment [15] it was 118%. Further, the residual activity stood at 84% in experiment [16]; 86% in experiment [17]; 91% in [18]; 78% in experiment [19]; 83% in experiment [20].
With `Cc1cc(Nc2nc(-c3ccccc3)nc3ccccc23)n[nH]1`, the residual activity in experiment [1] amounted to 82%; in experiment [2], 39%; in experiment [3] it was 82%; in experiment [4], 27%; in experiment [8], 58%; in [9], 46%. Also, the residual activity in [10] came to 8%; in [12], 35%; in experiment [13], 104%; in [14] it was 57%; in experiment [15], 126%; in experiment [19], 73%. In experiment [20], the residual activity was found to be 40%.
As to `O=C(Nc1cccc(Nc2cc(Nc3cccc(C(F)(F)F)c3)ncn2)c1)C1CC1`, the residual activity in experiment [1] turned out to be 117%; in [2], 100%; in [3] it was 81%; in experiment [4], 88%; in experiment [5], 110%; in [6] it was 24%. In addition, the residual activity worked out at 93% in experiment [7]; 93% in [8]; 101% in experiment [9]; 73% in experiment [10]; 86% in experiment [11]; 98% in experiment [12]. For the same compound, the residual activity worked out at 112% in experiment [13]; 88% in [15]; 108% in experiment [16]; 93% in experiment [17]; 102% in [18]; 99% in experiment [19]. For the same compound, the residual activity in [20] was found to be 91%.
`O=C1NC(=O)/C(=C\c2ccc3nccnc3c2)S1`: the residual activity in [1] worked out at 125%; in [2] it was 97%; in [3] it was 80%; in experiment [4], 62%; in experiment [5] it was 96%; in [6] it was 93%. For the same compound, the residual activity was determined as 103% in experiment [7]; 94% in [8]; 110% in [9]; 93% in [10]; 90% in experiment [11]; 50% in [12]. Moreover, the residual activity in [13] was found to be 42%; in experiment [14] it was 10%; in experiment [15] it was 75%; in experiment [16], 22%; in experiment [17], 61%; in experiment [18], 14%. Besides, the residual activity in [19] is 80%; in experiment [20] it was 64%.
As to `Cc1cc2ncc(-c3ccccc3)nc2cc1C`, the residual activity in [1] was 110%; in experiment [2] it was 130%; in experiment [3], 83%; in experiment [4], 94%; in [5], 101%; in experiment [6], 73%. The residual activity in [7] is 102%; in [8], 107%; in experiment [9], 105%; in [10] it was 88%; in experiment [11] it was 94%; in experiment [12], 101%. Moreover, the residual activity is 97% in experiment [13]; 84% in [14]; 126% in [15]; 100% in experiment [17]; 96% in [18]; 81% in experiment [19]. In experiment [20], the residual activity was found to be 75%.
`O=C1Nc2ccccc2/C1=C1/Nc2ccccc2/C1=N\OCCC(O)CO` (stereo unspecified): the residual activity in [1] amounted to 56%; in [2], 19%; in experiment [3], 44%; in experiment [4], 9%; in experiment [6], 27%; in [7] it was 76%. In addition, the residual activity in experiment [8] was found to be 53%; in experiment [9], 11%; in [10], 1%; in experiment [11], 21%; in [12], 5%; in [13], 58%. Also, the residual activity in [14] turned out to be 11%; in [15], 98%; in experiment [16], 44%; in experiment [17], 75%; in experiment [18] it was 64%; in experiment [19], 72%. Also, the residual activity in experiment [20] came out at 75%.

For the origin of these results see ChEMBL document CHEMBL2218924, “A broad activity screen in support of a chemogenomic map for kinase signalling research and drug discovery” (Biochem J, 2013).
